Data taken from PubChem BioAssay AID624390 (National Center for Advancing Translational Sciences (NCATS), 2012).
Calls of active or inactive are those of the source. Calls follow the shape of the dose curve; as a rule, active = well fitted curve in the direction sought with a large enough effect; inactive = no such curve, though single readings can be large or run the other way.

target: Pyruvate kinase PKLR (Homo sapiens) (UniProt P30613); experiment: qHTS for Activators of Human Muscle Isoform Pyruvate Kinase: Extended Characterization against Liver Pyruvate Kinase Probe 2; conditions: purified hPK-L, ATP production, Kinase-Glo luminescence; series mostly up to 57.7 µM; activity change, positive = activation: at the top concentration
Sequence (P30613 whole entry, looked up, canonical isoform): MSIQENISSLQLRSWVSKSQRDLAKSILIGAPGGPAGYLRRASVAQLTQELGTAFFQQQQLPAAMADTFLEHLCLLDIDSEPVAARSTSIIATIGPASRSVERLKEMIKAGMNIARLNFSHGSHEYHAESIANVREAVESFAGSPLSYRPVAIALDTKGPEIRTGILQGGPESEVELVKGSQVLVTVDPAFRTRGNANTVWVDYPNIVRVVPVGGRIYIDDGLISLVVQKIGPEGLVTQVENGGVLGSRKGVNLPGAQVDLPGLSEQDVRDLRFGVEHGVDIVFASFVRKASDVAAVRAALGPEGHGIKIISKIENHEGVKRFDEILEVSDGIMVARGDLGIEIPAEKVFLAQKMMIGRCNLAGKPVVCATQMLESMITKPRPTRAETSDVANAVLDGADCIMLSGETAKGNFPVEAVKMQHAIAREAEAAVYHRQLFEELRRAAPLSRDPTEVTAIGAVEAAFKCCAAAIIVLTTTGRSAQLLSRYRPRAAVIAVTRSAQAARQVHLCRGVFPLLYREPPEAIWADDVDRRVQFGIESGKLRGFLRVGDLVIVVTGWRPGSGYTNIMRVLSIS
Experimental: Human pyruvate kinase liver (hPK-L) enzyme was supplied as a highly purified (>95% pure) preparation from Harvard Medical School and assayed for its ability to generate ATP from ADP using phosphoenolpyruvate (PEP) as a substrate. ATP generation was detected in a coupled reaction by luciferase-mediated luminescence, an ATP-dependent process. Pyruvate kinase substrates, PEP and ADP, were present in the assay at Km and approximately 10-fold below Km respectively. The enzyme was assayed at an intermediate level of activity to screen for both inhibitors and activators. NIH Chemical Genomics Center [NCGC] NIH Molecular Libraries Probe Centers Network [MLPCN] MLPCN Grant: MH085679 Assay Submitter (PI): Matthew G. Vander Heiden, Harvard Medical School
Three uL of substrate mix (at r.t.) in assay buffer (50 mM Imidazole pH7.2, 50 mM KCl, 7 mM MgCl2, 0.01% Tween 20, 0.05% BSA) was dispensed into white solid bottom 1,536 well microtiter plates so that the final concentrations of substrates in the assay were 0.1 mM ADP and 0.5 mM PEP. 23 nL of compound were delivered by a pin tool and 1 uL of enzyme mix (final concentration of 0.1 nM) in assay buffer (4 degree Celsius) was added. Plates were incubated at room temperature for 1 hour. Two uL of detection mix (Kinase-Glo, Promega; at 4 degree Celsius protected from light) was added and luminescence read by a ViewLux (Perkin Elmer) at 1 second exposure/plate. Data were normalized to the uninhibited (row 31). Additionally, a no enzyme and 5-fold enzyme control was dispensed in row 32, split equally between the two conditions.

Compound	activity change, positive = activation
Nc1cccc(S(=O)(=O)N2CCCN(S(=O)(=O)c3ccc4c(c3)OCCO4)CC2)c1	10.9% (inactive)
COc1cccc(Cn2ncc3c4sc(S(C)=O)cc4n(C)c3c2=O)c1 (centres undefined)	-7.39% (inactive)
O=S(=O)(c1ccc2c(c1)OCCO2)N1CCN(S(=O)(=O)c2c(F)cccc2F)CC1	-0.557% (inactive)
Cc1ccc(NS(=O)(=O)c2ccc3c(c2)CCC(=O)N3)cc1C	-1.46% (inactive)
